This passage reports growth inhibition results from PubChem BioAssay (NCI).

The panel holds about 79,000 compounds, 15% with a hit somewhere; the sample as a whole holds those more often. A number with no mark means an inactive call. Active and inactive are the calls of the source. Rule as the data show it: active = growth inhibition above about 70%; inactive = the rest.

Experiment [1] is described as follows: NCI Yeast Anticancer Drug Screen. Data for the rad50 strain (AID 155).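 Also: 0% = growth of vehicle-only cultures of the same strain.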 Particulars: S. cerevisiae rad50 strain growth inhibition; at 50.0 µM; stronger effect = higher value. An outline of the steps: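 Inhibition values express reduced yeast growth in compound-treated cultures relative to vehicle-treated controls.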
A short description of experiment [2]: NCI Yeast Anticancer Drug Screen. Data for the mec2-1 strain (AID 157). As to conditions: S. cerevisiae mec2-1 strain, at 50.0 µM, stronger effect = higher value. An outline of the steps:
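Yeast mec2-1 mutant treated with compound. Readout: growth inhibition vs vehicle controls.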

Experiment [3] in a line: NCI Yeast Anticancer Drug Screen. Data for the sgs1 mgt1 strain (AID 161).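 Also: 0% = growth of cultures given vehicle only.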 As to conditions: S. cerevisiae sgs1 mgt1 strain, at 50.0 µM, stronger effect = higher value. The method, boiled down: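 Read-out: growth inhibition vs vehicle controls. Cells: mutant yeast strain deficient in DNA damage repair.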
Experiment [4] in a line: NCI Yeast Anticancer Drug Screen. Data for the cln2 rad14 strain (AID 165).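 Also: 0% = growth equal to vehicle treated cultures.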 As to conditions: S. cerevisiae cln2 rad14 strain, at 50.0 µM, stronger effect = higher value. The method, boiled down:
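cln2 rad14 yeast strain; compound exposure; growth inhibition read vs vehicle controls.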

Experiment [5] in a line: NCI Yeast Anticancer Drug Screen. Data for the bub3 strain (AID 167). Particulars: S. cerevisiae bub3 mutant strain, at 50.0 µM, stronger effect = higher value. The method, boiled down: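 Steps: expose the mutant yeast strain to compound; grow alongside vehicle-treated cultures; measure growth; express inhibition against the vehicle cultures.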
Experiment [6] can be described thus: NCI Yeast Anticancer Drug Screen. Data for the mlh1 rad18 strain (AID 175). Particulars: S. cerevisiae mlh1 rad18 strain growth inhibition; at 50.0 µM; stronger effect = higher value. The method, boiled down: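 Yeast w/ defined DNA-repair lesions; compound exposure; growth vs vehicle controls → % inhibition.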

On to `CC1(c2nc3ccccc3s2)CCCO1` (stereo not drawn), for which the growth inhibition in experiment [1] was -6.1%; in experiment [2], 23.8%; in experiment [3], 7.6%; in experiment [4], -13.7%; in experiment [5] it was 7.55%; in experiment [6], 8.4%.
As for `CCCCCCC(=O)C/C(CCC(=O)N(Cc1ccccc1)Cc1ccccc1)=N\NC(N)=O`, the growth inhibition was -6.65% in experiment [1]; 2.75% in experiment [2]; -14.8% in experiment [3]; 3.75% in experiment [4]; -6.65% in experiment [5]; -20.8% in experiment [6].
Regarding `COC(=O)/C(=N\NC(N)=O)C(C(=O)C=C(C)C)C(=O)C(=O)Nc1ccc(Cl)c(Cl)c1` (stereo not drawn), the growth inhibition was -9% in experiment [1]; -40.6% in experiment [2]; -34.6% in experiment [3]; 12.2% in experiment [4]; -17% in experiment [5]; -27.6% in experiment [6].
`O=C1C(SCCO)=C(SCCO)C(=O)c2[nH]cnc21`: the growth inhibition in experiment [1] was 13.8%; in experiment [2] it was -10.4%; in experiment [3], 6.5%; in experiment [4], -0.85%; in experiment [5] it was 6.8%; in experiment [6], 4.15%.
For `CCCCCCCCCCCCCCCCSS(=O)(=O)O`, the growth inhibition in experiment [1] is 8.5%; in experiment [2], 15.7%; in experiment [3], 15.8%; in experiment [4], -1.15%; in experiment [5], 0.15%; in experiment [6], 4.9%.
Regarding `O=c1oc(-c2cccc(C[n+]3ccccc3)c2)nc2cc(Cl)ccc12`, the growth inhibition was -14.9% in experiment [1]; -6.8% in experiment [2]; -11.4% in experiment [3]; -0.45% in experiment [4]; -7.1% in experiment [5]; -4.75% in experiment [6].
As to `CC(=O)Oc1ccc(/C=N\N(C)CN(C)/N=C/c2ccc(OC(C)=O)cc2)cc1`, the growth inhibition was 14% in experiment [1]; -9.65% in experiment [2]; 31.6% in experiment [3]; 18.4% in experiment [4]; 1.65% in experiment [5]; 17.7% in experiment [6].
Regarding `O=[N+]([O-])C(C(Cl)=C(Cl)Cl)=C(n1nnc2ccccc21)n1nnc2ccccc21`, the growth inhibition was 40.6% in experiment [1]; 34.9% in experiment [2]; 25.3% in experiment [3]; 27.1% in experiment [4]; 19% in experiment [5]; 21.1% in experiment [6].
Take `COc1cc(NCCCCCN2C(=O)c3ccccc3C2=O)c2ncccc2c1`: the growth inhibition in experiment [1] is 13.9%; in experiment [2], 13.2%; in experiment [3] it was 17.4%; in experiment [4], 11%; in experiment [5], 10.7%; in experiment [6] it was 0.1%.
`Cc1nc(Cl)c(C)c(Cl)n1`: the growth inhibition is 13.4% in experiment [1]; -28.6% in experiment [2]; 1.4% in experiment [3]; 5.2% in experiment [4]; -5% in experiment [5]; 15.9% in experiment [6].
As for `CN(C(=O)c1ccc(C(=N)N)cc1)c1ccccc1`, the growth inhibition in experiment [1] is -8.3%; in experiment [2], -7.3%; in experiment [3], -5.1%; in experiment [4], -12.8%; in experiment [5], -0.05%; in experiment [6] it was -8.95%.
As to `CN(C)CC1CCCC/C1=N/OC(=O)c1ccc(Cl)cc1` (stereo not drawn), the growth inhibition in experiment [1] was 0.15%; in experiment [2], 2.1%; in experiment [3], 10.9%; in experiment [4], 11.4%; in experiment [5], -4.6%; in experiment [6], 13.7%.
For `CC1=C(O[Si](C(C)C)(C(C)C)C(C)C)C2CC1[C@@H]1C(=O)N(c3ccccc3)C(=O)[C@H]21` (stereo partly drawn), the growth inhibition is -1.45% in experiment [1]; -10.8% in experiment [2]; -7.15% in experiment [3]; 5.5% in experiment [4]; -15.6% in experiment [5]; -15.1% in experiment [6].
On to `C=CCc1ccc(OC(=O)Nc2ccccc2)c(OC)c1`, for which the growth inhibition in experiment [1] was 55.9%; in experiment [2], 25.2%; in experiment [3], 31.4%; in experiment [4], 13.9%; in experiment [5], 33.5%; in experiment [6], 23.4%.
For the compound `Cc1nc(N)[nH]c(=O)c1N`, the growth inhibition in experiment [1] was 13.9%; in experiment [2], 3.4%; in experiment [3], 8.25%; in experiment [4] it was 11.8%; in experiment [5], -7.8%; in experiment [6] it was 8.6%.
For the compound `Cn1cncc1CC1COC(=O)C1C(O)c1ccccc1` (stereo not drawn), the growth inhibition was 11% in experiment [1]; 8.45% in experiment [2]; -14.2% in experiment [3]; -1.5% in experiment [4]; -26.9% in experiment [5]; -53.9% in experiment [6].
In the case of `CCCCCCCC(=O)OCC(COC(=O)CCCCCCC)OC(=O)CCCCCCC`, the growth inhibition in experiment [1] is 40.8%; in experiment [2], 3.6%; in experiment [3], 1.6%; in experiment [4], -33.5%; in experiment [5], 9.55%; in experiment [6], 27.1%.
As for `CC(C)CSc1nc(N)nc2c1ncn2CC(C)C`, the growth inhibition is -8.65% in experiment [1]; -6.4% in experiment [2]; 32.7% in experiment [3]; -21.7% in experiment [4]; 29.4% in experiment [5]; 18.9% in experiment [6].
Take `Cc1c(-c2ccccc2)c(-c2ccccc2)c(C)c(-c2ccc3c(c2)CCCC3)c1-c1ccccc1`: the growth inhibition was -15% in experiment [1]; -3.35% in experiment [2]; -33.2% in experiment [3]; 1.75% in experiment [4]; 22.2% in experiment [5]; -16.7% in experiment [6].
In the case of `ON=C1CCCCC1`, the growth inhibition in experiment [1] was 37.9%; in experiment [2], 7.45%; in experiment [3] it was -1.45%; in experiment [4], -27.9%; in experiment [5] it was -3.15%; in experiment [6], 25.1%.
For the compound `CC12CCC(C(S(=O)(=O)O)C1=O)C2(C)C` (stereo not drawn) (tested in a mixture with another compound), the growth inhibition in experiment [1] was -1.2%; in experiment [2] it was -15.1%; in experiment [3], -6.7%; in experiment [4], -5.7%; in experiment [5] it was -0.6%; in experiment [6], 0.55%.
With `CC(C)CCN(CCCNc1c2c(nc3ccc(Cl)cc13)CCCC2)CCC(C)C`, the growth inhibition is -1.65% in experiment [1]; -9.4% in experiment [2]; -7.55% in experiment [3]; -34.4% in experiment [4]; -1.25% in experiment [5]; 4.95% in experiment [6].
For the compound `Cc1ccc(N=N/C(=N/NC(=O)c2ccccc2)c2ccc(N(CCC#N)CCC#N)cc2C)cc1`, the growth inhibition in experiment [1] is 0.85%; in experiment [2] it was 3.3%; in experiment [3] it was -9.65%; in experiment [4], -16.3%; in experiment [5], -3.25%; in experiment [6], -40%.
On to `CN(C)C(=O)Nc1cccc2nsnc12`, for which the growth inhibition in experiment [1] was 12.4%; in experiment [2], -2.75%; in experiment [3] it was 11%; in experiment [4] it was -50.5%; in experiment [5], -5.95%; in experiment [6], 29.6%.
For `N#CCCN(CCc1ccccn1)CN1C(=O)c2ccccc2C1=O`, the growth inhibition in experiment [1] was 10%; in experiment [2], -4.85%; in experiment [3] it was -3.75%; in experiment [4], -7.45%; in experiment [5] it was 3.25%; in experiment [6] it was -13.2%.
Regarding `C[C@@H]1C(N2CCCC2)=CC(=O)OC1c1ccccc1` (stereo partly drawn), the growth inhibition in experiment [1] is -3.65%; in experiment [2], -11.1%; in experiment [3] it was 11.3%; in experiment [4], -6.4%; in experiment [5], -1.3%; in experiment [6], 1.95%.
For the compound `CCCCNC(=O)c1cc2c(cc1Cl)Sc1nccn1S2(=O)=O`, the growth inhibition was -1.1% in experiment [1]; -0.3% in experiment [2]; 1.35% in experiment [3]; 9.2% in experiment [4]; 43.9% in experiment [5]; 28.6% in experiment [6].
For `Cc1cc(=O)c(C#N)c(C)o1`, the growth inhibition in experiment [1] is 6.65%; in experiment [2] it was 10.2%; in experiment [3] it was 19.4%; in experiment [4], -2.7%; in experiment [5], -1.95%; in experiment [6], 10%.
Turning to `COc1cc(CCCCC(=O)O)cc(Br)c1OC`, the growth inhibition in experiment [1] was -17.7%; in experiment [2], -1.95%; in experiment [3], 4.9%; in experiment [4], -33.7%; in experiment [5] it was 29.8%; in experiment [6], -3.85%.
As to `O=C(c1nc2cc([N+](=O)[O-])ccc2[nH]c1=O)C(O)c1ccco1` (stereo not drawn), the growth inhibition in experiment [1] was -8.65%; in experiment [2], -25.4%; in experiment [3] it was -25.2%; in experiment [4], 13.9%; in experiment [5], -35%; in experiment [6], -6.35%.
Regarding `CC(C)(N)COC(=O)c1ccc([N+](=O)[O-])cc1`, the growth inhibition is 3.4% in experiment [1]; -23.7% in experiment [2]; 7.1% in experiment [3]; 0.15% in experiment [4]; 12.2% in experiment [5]; 10.2% in experiment [6].
Take `COc1cc2c(cc1OC)C(=O)CC2`: the growth inhibition in experiment [1] was -12.7%; in experiment [2] it was -10.9%; in experiment [3], -19.7%; in experiment [4], -5.25%; in experiment [5], -4.2%; in experiment [6], 0.15%.
`O=NN(C(=O)NCCCl)c1[nH]c(=O)ncc1I`: the growth inhibition in experiment [1] was -8.65%; in experiment [2], -9.7%; in experiment [3], -13.9%; in experiment [4], -25.2%; in experiment [5] it was 3.05%; in experiment [6], -6.1%.
Turning to `CCOC(=O)c1c(N=P(c2ccccc2)(c2ccccc2)c2ccccc2)nnc(-c2ccccc2)c1-c1ccccc1`, the growth inhibition in experiment [1] was -36.4%; in experiment [2], -15.4%; in experiment [3] it was 10.9%; in experiment [4] it was 1.85%; in experiment [5] it was -6.55%; in experiment [6], 6.5%.
For the compound `CC(=O)OC1CCC(OC(C)=O)[C@H]2[C@@H]1[C@@H]1S[C@H]2c2ccccc21` (stereo partly drawn), the growth inhibition is 1% in experiment [1]; -1.55% in experiment [2]; -0.45% in experiment [3]; 11.1% in experiment [4]; 12.2% in experiment [5]; -1.15% in experiment [6].
`CC(=O)CC(=O)NC(C)(C)CC(C)(C)C`: the growth inhibition in experiment [1] is -16.4%; in experiment [2] it was -41.9%; in experiment [3], -31.8%; in experiment [4], 10.8%; in experiment [5], -34.8%; in experiment [6], -9.55%.
For `OC(CC1CCCCN1)c1ccc2c(c1)oc1ccccc12` (stereo not drawn), the growth inhibition was 71.7% (active) in experiment [1]; 56.9% in experiment [2]; 62.2% in experiment [3]; 56.2% in experiment [4]; 73.8% (active) in experiment [5]; 75.6% (active) in experiment [6].
For the compound `CC(=O)Oc1cc(O)oc(=O)c1`, the growth inhibition was 33% in experiment [1]; -14.8% in experiment [2]; 21.1% in experiment [3]; 19.3% in experiment [4]; 11.3% in experiment [5]; 13.1% in experiment [6].
